Records with an inconclusive call do not appear. Values without a mark were called inactive. Active and inactive are the calls of the source. Calls come from the whole dose curve; as a rule, active = well fitted cell-killing curve with a large enough effect; inconclusive = small, poorly fitted or top-dose-only effect; inactive = flat fitted curve, though single readings scatter.
assay: Quantitative highthroughput screen to assess conditional lethalithy of P12 Ichikawa cells grown in RPMI1640 with dialyzed fetal bovine serum (RPMI+ds) (AID 1963880); details: ATP luminescence, 48 h; Potency: P12-Ichikawa viability; series mostly up to 45.8 µM; viability: at the top concentration; note: nearly all actives have a fitted effect of over 35% in size
Description: Assay Provider: Jason Cantor Ph.D.
Department of Biochemistry
University of Wisconsin-Madison, Madison, WI, USA
Chemical screening studies have identified drug sensitivities across hundreds of cancer cell lines but most putative therapeutics fail to translate. Discovery and development of drug candidates in models that more accurately reflect nutrient levels in human blood is a major challenge. Here we performed high-throughput screens in conventional versus Human Plasma-Like Medium (HPLM) to identify compounds that were "missed" when screening using the artificial culture condition. Sets of conditional anticancer compounds spanned phases of clinical development and included non-oncology drugs were assessed. […] We also traced conditional phenotypes for several chemotherapeutics to availability of HPLM-specific metabolites and confirmed others for compounds whose reported targets are encoded by nonessential genes. Our findings establish generalizable strategies for exploiting conditional lethality in HPLM to reveal therapeutic candidates and mechanisms of action in cancer cells.
Described herein are the results of each viability screens against three cell lines: NOMO1 (an acute myeloid leukemia cell line); P12-Ichikawa (a T-cell acute lymphoblastic leukemia); and SEM (a B-cell ALL). Each assay was screened using 3 different cell culture media: homemade human plasma-Like medium with 10% dialyzed fetal bovine serum (HPLM+ds); RPMI1640 with 10% untreated FBS and 5mM glucose (RPMI+s); and RPMI1640 with 10% dialyzed fetal bovine serum and 5 mM glucose (RPMI+ds).
PROTOCOL TABLE (as described by Inglese J, Shamu CE and Guy RK. 2007)
SEQUENCE No. (e.g., 1, 2, 3, etc.); […] (e.g., Cells, Incubation, Reagent, etc.); VALUE and DESCRIPTION.
1; Cells; 5 uL; white, solid bottom 1536-well Greiner assay plate.
2; Compounds; 23 nL; Kalypsis pin tool (Wako USA) equipped with a 1536-well pin head to transfer to the assay plates.
3; Incubation; 48 hours; 37C incubation.
4; Reagent; 3 uL; CellTiter Glo (Promega).
5; Incubation; 5 min, room temperature
6; Detection; Luminescence, Viewlux PerkinElmer.
NOTES (numbers refer to Sequence numbers above)
1. Briefly, 5 ul of cell reagent was dispensed using a Multidrop Combi Dispenser. The NOMO1 and SEM cells were plated at 500 cells/well and the P12-Ichikawa line at 1000 cells/well.
2. After seeding the cells, 23 nL of MIPE 4.1 library compounds (in DMSO) were added to each plate using a Kalypsys 1536 Pintool dispenser. Bortezomib at final concentration of […] and DMSO were added to each plate as positive and negative controls respectively. For each screen, MIPE 4.1 compounds were added over an eleven-point concentration range […] in 3-fold dilutions.
3. Each plate was covered with a stainless steel gasketed lid to prevent evaporation and incubated for 48 hour at 37C, 95% relative humidity, and 5% CO2.
4-5. Three microliter CellTilter-GloTM luminescent substrate mix (Promega) reagent was added to the assay plate and incubated at room temperature for 5 min.
6. The luminescence signal was measured using a ViewLux (PerkinElmer) multiplate reader with a 2 second exposure time per plate. Data for each compound were normalized as percent viability such that measurements for DMSO and the empty well controls in each plate were defined as 100% and 0%, respectively.
Potency is the fitted concentration of half-maximal effect.

SMILES | viability | Potency
O=C(Nc1nc2ccccc2n1CCN1CCOCC1)c1cccc([N+](=O)[O-])c1 | 90.9% | –
Nc1[nH]nc2nnc(-c3c(-c4ccccc4)nn4ccccc34)cc12 | – | 13.2 µM (active)
C=C(C)[C@@H]1CC[C@]2(C(=O)O)CC[C@]3(C)[C@H](CC[C@@H]4[C@@]5(C)CC[C@H](O)C(C)(C)[C@@H]5CC[C@]43C)[C@@H]12 | 87.6% | –
NC(=O)c1ncn([C@@H]2O[C@H](CO)[C@@H](O)[C@@H]2O)c1O | 96.4% | –
COc1ccccc1OCC(O)COC(N)=O (stereo not given) | 98.4% | –
NC[C@H]1O[C@H](O[C@H]2[C@@H](O)[C@@H](O[C@H]3O[C@H](CO)[C@@H](O)[C@H](N)[C@@H]3O)[C@H](N)C[C@@H]2N)[C@H](N)C[C@H]1O | 122% | –
CCOc1cc(C=C2C(=O)N(c3ccccc3)N=C2C)cc(Cl)c1OCC(=O)OC | 97.9% | –
CC(C)n1cnc2c(NCCc3ccc(O)cc3)nc(-c3csc4ccccc34)nc21 | – | 13.2 µM (active)
NC(=O)c1cccc(-c2cc(Nc3ccc(OC(F)(F)F)cc3)ncn2)c1 | 81.9% | –
Nc1ncnc2c1c(-c1cnc3[nH]ccc3c1)nn2C1CCCC1 | – | 1.48 µM (active)
CN1CCN(CCOc2cc(OC3CCOCC3)c3c(Nc4c(Cl)ccc5c4OCO5)ncnc3c2)CC1 | – | 18.7 µM (active)
Cc1cc(NC(=O)Nc2ccc(N(C)C)cc2)c2cc(F)cc(F)c2n1 | 104% | –
CC(C)[C@H](C(=O)Nc1ccc(C(=O)NO)cc1)c1ccccc1 | – | 2.35 µM (active)
c1coc(CNc2ncnc3nc[nH]c23)c1 | 97.8% | –
COc1cc(C(C)=O)ccc1OCCCN1CCC(c2noc3cc(F)ccc23)CC1 | 81.3% | –
CNC(=O)c1ccc(Nc2ncc(C(F)(F)F)c(NCc3nccnc3N(C)S(C)(=O)=O)n2)cc1 | 94.3% | –
C#CCN(C)CC1=Cc2ccccc2Oc2ccccc21 | 100% | –
C[C@H](O)[C@@H]1C(=O)N2C(C(=O)O)=C(S[C@@H]3CN[C@H](CNS(N)(=O)=O)C3)[C@@H](C)[C@@H]12 | 94.5% | –
COc1cccc2c1CCCC2CCCN1CCN(C2CCCCC2)CC1 (stereo not given) | – | 18.7 µM (active)
CCOC(=O)C(C)(C)Oc1ccc(Cl)cc1 | 90.8% | –

SMILES | viability | Potency
C=CCc1cc(OC)c(O)c(C(=O)NCCO)c1 | 104% | –
CC(C)(C)C(=O)Oc1ccc2c(c1)nc(NC(=O)c1cccc([N+](=O)[O-])c1)n2CCCO | 88.2% | –
CC[C@H](NC(C)C)[C@H](O)c1ccc(O)c2[nH]c(=O)ccc12 | 103% | –
Cn1cc(-c2ccc3ncc(Cc4ccc5ncccc5c4)n3n2)cn1 | 103% | –
CC(=O)SC[C@@H](C)C(=O)N1CCC[C@H]1C(=O)N[C@@H](Cc1ccccc1)C(=O)O | 92.5% | –
CC(S)C(=O)NCC(=O)O (stereo not given) | 91.4% | –
CN[C@@H](C)[C@H]1[C@H](O)C[C@@]2(C)[C@@H]3CC[C@H]4C(C)(C)[C@@H](NC)CC[C@@]45C[C@@]35CC[C@]12C | 90.2% | –
Oc1ccc(C2=Cc3ccc(O)cc3OC2)cc1 | – | 2.64 µM (active)
CN(C)c1ccccc1CN1CCCN(Cc2ccccc2N(C)C)C1c1ccncc1 | 77% | –
C[C@]12CC[C@H](O)CC1=CC[C@@H]1[C@H]2CC[C@]2(C)C(c3cccnc3)=CC[C@H]12 | 101% [at 23.2 µM] | –
C[C@]12CC[C@@H]3c4ccc(O)cc4C[C@@H](CCCCCCCCCS(=O)CCCC(F)(F)C(F)(F)F)[C@H]3[C@H]1CC[C@H]2O (stereo not given in full) | 106% | –
O=C1C(Cl)=C(NCCN2CCOCC2)C(=O)c2ncccc21 | – | 20.9 µM (active)
Cc1nc(-c2ccc(OCC(C)C)c(C#N)c2)sc1C(=O)O | 92% | –
CC(=O)NC(C)c1ccc(Oc2ccc(OC(C)C)cc2)cc1 (stereo not given) | 103% | –
O=C(O)C=Cc1ccc(Cn2ccnc2)cc1 | 110% | –
N#Cc1cc(NC(=O)Nc2nnc(-c3ccncc3)s2)ccc1-c1cn[nH]c1 | 97.1% | –
CC[C@H](NC(=O)[C@H](C)NC)C(=O)N1C[C@@H](O)C[C@H]1Cc1c(-c2[nH]c3cc(F)ccc3c2C[C@H]2C[C@H](O)CN2C(=O)[C@H](CC)NC(=O)[C@H](C)NC)[nH]c2cc(F)ccc12 | – | 2.64 µM (active)
CN(C)CCOc1cc(-c2cn[nH]c2)ccc1NC(=O)C1COc2ccccc2O1 (stereo not given) | 83.3% | –
c1ccc2c(Oc3nc(Nc4ccc(N5CCOCC5)cc4)c4ncn(C5CCCCC5)c4n3)cccc2c1 | 91% | –
N#CC(=C(N)Sc1ccccc1N)C(C#N)=C(N)Sc1ccccc1N | 88.9% | –

From PubChem BioAssay (NCATS)
